Some test systems named below: SR leukemia; RPMI-8226 leukemia; OVCAR-8 ovarian; OVCAR-5 ovarian; OVCAR-4 ovarian; SK-OV-3 ovarian; IGROV1 ovarian; OVCAR-3 ovarian; HS 578T breast; NCI/ADR-RES ovarian; T-47D breast; BT-549 breast; MDA-MB-435 melanoma; SW-620 colon; MCF7 breast; HCT-116 colon; HCC-2998 colon; KM12 colon.
What all share (assay): NCI-60 one-dose screen, 48 h (100 = growth as untreated, 0 = no growth, -100 = all killed)
Settings in all cases: 10 µM unless noted

About 83,000 compounds went through this panel and 20% of them were active in at least one assay; those are over-represented in the sample as a whole.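 Treatment: one concentration, 48 hours, 96-well format. Scoring: percent growth, with anything below 10 considered active.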 Unmarked numbers belong to inactive results. Activity calls are given as the source filed them.

Take `CN(C)C(=O)C1=NC(CO)C(=O)N(c2ccc(Cl)cc2)N1` (centres undefined): the growth with SR leukemia was 107%; with RPMI-8226 leukemia it was 101%; in the assay on OVCAR-8 ovarian, 104%; in the assay with OVCAR-5 ovarian, 96.5%; in the assay with OVCAR-4 ovarian, 114%; in the assay with SK-OV-3 ovarian it was 114%. For the same molecule, the growth in the assay with IGROV1 ovarian was 101%; in the assay on OVCAR-3 ovarian it was 110%; in the assay with HS 578T breast, 104%; in the assay on NCI/ADR-RES ovarian it was 104%; in the assay on T-47D breast, 98.6%; in the assay on BT-549 breast, 99.2%. The growth in the assay on MDA-MB-435 melanoma is 106%; in the assay with SW-620 colon it was 103%; in the assay with MCF7 breast, 95.6%; in the assay on HCT-116 colon, 88.3%; with HCC-2998 colon, 109%; in the assay with KM12 colon, 98.2%.

`Oc1ccc(CSc2nnc(-c3cnccn3)o2)c2cccnc12`: the growth in the assay with SR leukemia was 20.5%; with RPMI-8226 leukemia it was 7.74% (active); with OVCAR-8 ovarian, 15.1%; with OVCAR-5 ovarian, 36.9%; in the assay on OVCAR-4 ovarian it was 36.6%; with SK-OV-3 ovarian, 9.11% (active). For the same molecule, the growth is 23.4% in the assay with IGROV1 ovarian; 11.9% with OVCAR-3 ovarian; 19% with HS 578T breast; 33% in the assay on NCI/ADR-RES ovarian; 18.5% in the assay on T-47D breast; 31.7% with BT-549 breast. Besides, the growth was 13.1% in the assay on MDA-MB-435 melanoma; 12.9% in the assay with SW-620 colon; 5.44% (active) in the assay with MCF7 breast; 14.5% with HCT-116 colon; 13.2% in the assay with HCC-2998 colon; 12.5% in the assay on KM12 colon.

With `CCNC(=NCCCN(C)C)N/C(N)=N/c1nc2ccccc2s1`, the growth with SR leukemia is 55.1%; in the assay on RPMI-8226 leukemia, 96.9%; in the assay on OVCAR-8 ovarian it was 90.9%; in the assay with OVCAR-5 ovarian it was 95.6%; in the assay on OVCAR-4 ovarian it was 107%; in the assay on SK-OV-3 ovarian it was 89.9%. In addition, the growth was 91.1% with IGROV1 ovarian; 104% with OVCAR-3 ovarian; 92% in the assay on HS 578T breast; 96.8% in the assay with NCI/ADR-RES ovarian; 94.7% in the assay with T-47D breast; 97.1% with BT-549 breast. Further, the growth was 93.8% in the assay with MDA-MB-435 melanoma; 103% with SW-620 colon; 82.8% in the assay on MCF7 breast; 76.4% in the assay with HCT-116 colon; 98.1% with HCC-2998 colon; 93.9% in the assay on KM12 colon.

With `N/C(=N\c1nc2c(Cl)cccc2s1)C(Cl)(Cl)Cl`, the growth in the assay on SR leukemia is 94.2%; in the assay on RPMI-8226 leukemia, 53.3%; in the assay on OVCAR-8 ovarian, 87.6%; with OVCAR-5 ovarian, 95.5%; with OVCAR-4 ovarian, 76%; with SK-OV-3 ovarian, 91.3%. Also, the growth in the assay on IGROV1 ovarian is 89.1%; with OVCAR-3 ovarian it was 57.9%; in the assay on HS 578T breast, 80.2%; in the assay with NCI/ADR-RES ovarian, 89%; in the assay with T-47D breast it was 42.4%; with BT-549 breast, 111%. Also, the growth was 89.1% in the assay on MDA-MB-435 melanoma; 82.5% in the assay on SW-620 colon; 49.3% with MCF7 breast; 69.7% in the assay on HCT-116 colon; 72.9% in the assay on HCC-2998 colon; 41.5% in the assay on KM12 colon.

As for `C=C(C)[C@@H]1CC[C@]2(COS(C)(=O)=O)CC[C@]3(C)[C@H](CC[C@@H]4[C@@]5(C)CCCNC(C)(C)[C@@H]5CC[C@]43C)[C@@H]12`, the growth is -1.07% (active) with SR leukemia; 44.9% in the assay on RPMI-8226 leukemia; 92.1% with OVCAR-8 ovarian; 92.5% in the assay with OVCAR-5 ovarian; 95.8% with OVCAR-4 ovarian; 107% in the assay on SK-OV-3 ovarian. Further, the growth in the assay with IGROV1 ovarian was 78.2%; in the assay on OVCAR-3 ovarian, 92.2%; with HS 578T breast it was 91.4%; in the assay on NCI/ADR-RES ovarian, 92%; with T-47D breast it was 77.5%; in the assay on BT-549 breast, 93.9%. The growth with MDA-MB-435 melanoma was 44.9%; in the assay with SW-620 colon it was 4.87% (active); in the assay on MCF7 breast it was 3.49% (active); in the assay with HCT-116 colon, 15.6%; in the assay on HCC-2998 colon it was 16.4%; in the assay on KM12 colon, 26.2%.

In the case of `O=C(CN1C(=O)S/C(=C\c2ccccc2)C1=O)Nc1ccc(C(=O)/C=C/c2cc3ccccc3nc2Cl)cc1`, the growth is 42.4% with SR leukemia; 26.2% in the assay with RPMI-8226 leukemia; 81.9% with OVCAR-8 ovarian; 99.5% in the assay with OVCAR-5 ovarian; 41.9% in the assay on OVCAR-4 ovarian; 82.5% in the assay with SK-OV-3 ovarian. Further, the growth in the assay on IGROV1 ovarian is 80.4%; in the assay on OVCAR-3 ovarian, 85.6%; with HS 578T breast, 96.1%; in the assay on NCI/ADR-RES ovarian, 88.8%; in the assay with T-47D breast, 54.6%; in the assay with BT-549 breast, 60.9%. Moreover, the growth is 82.9% with MDA-MB-435 melanoma; 98% in the assay on SW-620 colon; 26.6% in the assay on MCF7 breast; -64.1% (active) in the assay with HCT-116 colon; 97.8% in the assay with HCC-2998 colon; 87.7% in the assay on KM12 colon.

Turning to `CC(=O)NC(C)(C)C(=O)N[C@@H](C)C(=O)NC(C)(C)C(=O)N[C@@H](C)C(=O)NC(C)(C)C(=O)N[C@@H](C)C(=O)N[C@@H](CCC(N)=O)C(=O)NC(C)(C)C(=O)N[C@H](C(=O)NC(C)(C)C(=O)NCC(=O)N[C@@H](CC(C)C)C(=O)NC(C)(C)C(=O)N1CCC[C@H]1C(=O)N[C@H](C(=O)NC(C)(C)C(=O)NC(C)(C)C(=O)N[C@@H](CCC(N)=O)C(=O)N[C@@H](CCC(N)=O)C(=O)N[C@H](CO)CC1CCCCC1)C(C)C)C(C)C`, the growth is 43.6% [5 µM] with SR leukemia; -3.49% [5 µM] (active) with RPMI-8226 leukemia; 44.2% [5 µM] with OVCAR-8 ovarian; 55.1% [5 µM] in the assay on OVCAR-5 ovarian; 23.8% [5 µM] with OVCAR-4 ovarian; 45.1% [5 µM] with SK-OV-3 ovarian. Moreover, the growth is 49.3% [5 µM] in the assay on IGROV1 ovarian; 35% [5 µM] in the assay on OVCAR-3 ovarian; 62.1% [5 µM] with HS 578T breast; 96.9% [5 µM] in the assay with NCI/ADR-RES ovarian; 25% [5 µM] with T-47D breast; -4.41% [5 µM] (active) with BT-549 breast. Besides, the growth with MDA-MB-435 melanoma is 9.46% [5 µM] (active); in the assay on SW-620 colon it was 37.1% [5 µM]; in the assay with MCF7 breast, 17.2% [5 µM]; with HCT-116 colon, 49.3% [5 µM]; with HCC-2998 colon, 49.9% [5 µM]; in the assay on KM12 colon, 63.3% [5 µM].

Take `NC(=O)C(=Cc1ccc(Cl)cc1)C(N)=O`: the growth in the assay with SR leukemia was 53.3%; in the assay with RPMI-8226 leukemia, 41.9%; in the assay with OVCAR-8 ovarian, 65.6%; in the assay with OVCAR-5 ovarian, 78.2%; with OVCAR-4 ovarian, 62.3%; in the assay with SK-OV-3 ovarian, 117%. The growth in the assay with IGROV1 ovarian was 59.1%; in the assay with OVCAR-3 ovarian it was 52%; in the assay on HS 578T breast, 89.7%; with NCI/ADR-RES ovarian it was 57.1%; with T-47D breast, 45.2%; with BT-549 breast it was 58.1%. Moreover, the growth is 69.6% in the assay with MDA-MB-435 melanoma; 52.2% in the assay on SW-620 colon; 34.4% with MCF7 breast; 52.2% with HCT-116 colon; 85.7% with HCC-2998 colon; 85.2% in the assay with KM12 colon.

For the origin of these results see PubChem BioAssay (NCI).
